# Experimental data as given in PubChem BioAssay (NCI).
# This is part of a sample that, as a whole, favours compounds with a hit. Of some 83,000 tested, about 20% had one in any assay.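 Treatment: one concentration, 48 hours, 96-well format. Scoring: percent growth, with anything below 10 considered active.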 Unmarked numbers belong to inactive results. The source made the active and inactive calls.
# Tests used:
# Test in all cases: NCI-60 one-dose screen, 48 h (100 = growth as untreated, 0 = no growth, -100 = all killed)
# Conditions in all cases: 10 µM unless noted
# [1] = system: T-47D breast
# [2] = system: BT-549 breast
# [3] = system: MDA-MB-435 melanoma
# [4] = system: SW-620 colon
# [5] = system: MCF7 breast
# [6] = system: HCT-116 colon
# [7] = system: HCC-2998 colon
# [8] = system: KM12 colon
# [9] = system: MDA-MB-468 breast
SMILES,growth [1],growth [2],growth [3],growth [4],growth [5],growth [6],growth [7],growth [8],growth [9]
COc1cc(CNC(=O)C[C@H](C)CCC=C(C)C)ccc1OCc1cn(-c2cccc(C(F)(F)F)c2)nn1,32.4%,92.3%,74.9%,38.7%,56.8%,12.5%,111%,85%,64.9%
COc1ccc2[nH]cc(-c3cc4nc(-c5cn(C)c6ncccc56)cc(N)n4n3)c2c1,33.3%,-8.26% (active),52.5%,-53.3% (active),-24.8% (active),-81.3% (active),-96.5% (active),-66.2% (active),-75.9% (active)
O=C1Nc2ccc(F)cc2/C1=C/C(=O)c1cc2ccccc2oc1=O,93.4%,116%,103%,20.9%,69.4%,88.7%,121%,101%,22.3%
O=C1/C(=C/c2cccc3c2OCO3)Cc2c(F)cc(Br)cc21,95.2%,123%,104%,114%,84.2%,104%,117%,110%,105%
O=C(O)CC1S/C(=N/N=C/c2nc3ccccc3s2)NC1=O (stereo unspecified),85.4%,98.2%,102%,104%,60.9%,71.1%,106%,90.6%,104%
CCCCCCCCCCCCCCCCCC(=O)Nc1ccc(OC)cc1,108%,108%,115%,103%,93.3%,102%,122%,101%,99.8%
Cc1ccc(Cl)cc1NC(=O)Nc1nc2ccc([N+](=O)[O-])cc2s1,-19.7% (active),-30.3% (active),-18.2% (active),-21.9% (active),0.201% (active),-37.7% (active),-10.1% (active),-2.73% (active),-39.3% (active)
CS(=O)(=O)c1ccc(-n2nc(C(=O)NCc3ccccc3)cc2-c2ccc(Cl)cc2)cc1,66.6%,143%,91.7%,99.8%,70.1%,69.6%,99.4%,89.2%,86.7%
CN(C)CCOc1ccc(C(=O)C2[C@H](c3ccc(Cl)cc3)[C@@H](c3ccccc3)NC23C(=O)Nc2ccc(Cl)cc23)cc1 (stereo partly specified),-81.7% (active),-97.6% (active),-96.2% (active),-87.2% (active),-81.5% (active),-91% (active),-91.8% (active),-67.1% (active),-92.3% (active)
Cn1cc(-c2cc(N)n3nc(-c4c[nH]c5ccccc45)cc3n2)c2ccccc21,-56.6% (active),-92.5% (active),-80.6% (active),-87.1% (active),-77.3% (active),-88% (active),-77.1% (active),-80% (active),-79.8% (active)
Nc1cc2ccccc2c(=O)n1NC(=O)c1ccccc1,77.7%,120%,99.8%,94.8%,53.8%,96.5%,120%,97.7%,-35.4% (active)
CCCCCCCOc1ccc(S(=O)(=O)Nc2ccc(C)c(F)c2C(=O)O)cc1,93.9%,103%,102%,100%,86.6%,95.5%,117%,97.1%,72.8%
CC[C@]12C=CCN3CC[C@@]4(c5ccc(OC)cc5N(C)[C@H]4[C@@](O)(C(=O)OC)[C@@H]1OC(=O)CCCC[P+](c1ccc(F)cc1)(c1ccc(F)cc1)c1ccc(F)cc1)[C@@H]32,12.8%,-23.5% (active),-16% (active),36.9%,5.18% (active),23.4%,19.4%,16%,-74.6% (active)
Clc1ccc(-c2nc3c4c(-c5ccccc5)c(-c5ccccc5)n(Cc5ccccc5)c4ncn3n2)cc1,7.51% (active),-28.4% (active),5.5% (active),12%,-2.7% (active),3.25% (active),22.1%,9.06% (active),-40.4% (active)
